# Results from PubChem BioAssay.
# Active and inactive are the calls of the source.
# Columns and labels:
# [1] = small molecules captured by biotinylated probe aFSTL3 – biochemical, small-molecule microarray, fluorescence 635/667, stem cell growth factor project, primary screen (AID 1064); settings: higher = more signal;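 also: measures binding of the biotinylated anti-FSTL3 antibody to printed compounds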
# [2] = binders from COS7 lysate, DM2A8 probe, primary screen, torsin A project, cell lysate, small-molecule microarray, fluorescence 635/667 (AID 1065); settings: higher = more signal, COS7 lysate expressing mutant human TOR1A
# [3] = small molecules captured by biotinylated probe aFGF2 – biochemical, small-molecule microarray, fluorescence 635/667, stem cell growth factor project, primary screen (AID 1067); settings: higher = more signal;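 also: measures binding of biotinylated aFGF2 protein to printed compounds on slides; z-score merges feature fluorescence and signal-to-noise across triplicate slides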
# [4] = small molecules captured by biotinylated probe aFGF10 – biochemical, small-molecule microarray, fluorescence 635/667, stem cell growth factor project, primary screen (AID 1071); settings: higher = more signal;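 also: score merges 667 nm spot intensity and signal to noise from triplicate slides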
# [5] = target: Neurogenic locus notch homolog protein 2 (Homo sapiens) (UniProt Q04721); assay: small molecules binding Notch2 protein – biochemical, small-molecule microarray, 635 nm fluorescence, stem cell growth factors, primary screen (AID 1073); settings: higher = more signal
# [6] = target: Pro-neuregulin-1, membrane-bound isoform (Homo sapiens) (UniProt Q02297); assay: small molecules binding neuregulin-1 protein – biochemical, small-molecule microarray, fluorescence 635/667, psychiatric disease protein project, primary screen (AID 1075); settings: NRG1 binding, 635 nm fluorescence, higher = more signal;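 also: score combines 667 nm spot fluorescence with signal to noise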
# [7] = system: Neuregulin-1 EGF-like domain; assay: small molecules binding NRG1 EGF domain – biochemical, small-molecule microarray, 635 nm fluorescence, primary screen (AID 1081); settings: higher = more signal;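 also: binding of the protein to compounds printed on small-molecule microarray slides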
# [8] = FRG1 expression reporter modulators in myotubes – cell-based, C2C12 myotubes, firefly/Renilla luciferase, luminescence, FRG1 inhibition for FSHD, primary screen (AID 1084); settings: FRG1 promoter luciferase, higher = more signal, called active from +8 up or from −8 down
# [9] = small molecules captured by biotinylated probe aFST – biochemical, small-molecule microarray, fluorescence 635/667, stem cell growth factor project, primary screen (AID 1086); settings: higher = more signal;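 also: score merges 667 nm fluorescence with signal-to-noise of each printed compound spot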
# [10] = binders of probe aHhip on microarray, primary screen, stem cell growth factor project, biochemical, small-molecule microarray, fluorescence 635/667 (AID 1087); settings: higher = more signal;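 also: score merges spot fluorescence at 667nm with spot signal to noise ratio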
# [11] = system: PRMT1 (protein arginine N-methyltransferase 1); assay: small molecules binding arginine methyltransferase PRMT1 – biochemical, small-molecule microarray, 635 nm fluorescence, primary screen (AID 1088); settings: higher = more signal;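 also: binding of Prmt1 protein to compounds spotted on small-molecule microarray slides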
# [12] = growth effects on S. cerevisiae YJM789 – YJM789 clinical isolate, OD600, 24 h, basal, primary screen (AID 1089); settings: higher = more signal, called active from +8 up or from −8 down;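 also: growth of clinical yeast isolate S. cerevisiae YJM 789 seeded 1000 cells per well; test concentration not given here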
# [13] = S. pombe growth modifiers, basal conditions – strain 972, OD600, 24 h, no modulator, primary screen (AID 1090);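 also: basal condition with compound alone and no growth modifier present; test concentration not given here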; settings: S. pombe 972 growth, higher = more signal, called active from +8 up or from −8 down
# [14] = budding yeast growth modifiers under rapamycin – strain BY4716, OD600, 96 h, primary screen (AID 1091); also: test concentration not given here; settings: S. cerevisiae BY4716 + rapamycin, higher = more signal, called active from +8 up or from −8 down
# [15] = target: Torsin-1A-interacting protein 2 (Homo sapiens) (UniProt Q8NFQ8); assay: small molecules binding lysate-expressed LULL1 – cell lysate, human LULL1 lysate, 635/667 nm fluorescence, primary screen (AID 1092); settings: small-molecule microarray, hLULL1 lysate binding, 635 nm fluorescence; higher = more signal;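 also: probe is lysate of COS7 cells overexpressing human LULL1; score merges per-feature 667 nm fluorescence with signal-to-noise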
# [16] = optical density change of DRC41 E. coli – strain DRC41, OD650, 24 h, E. coli filamentation project, primary screen (AID 1093);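 also: MC1000 strain lacking acrAB efflux and sulA so SOS filamentation is blocked; test concentration not given here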; settings: E. coli DRC41 growth, higher = more signal, called active from +8 up or from −8 down
# [17] = probe aLefty2 binding to arrayed compounds – biochemical, biotinylated probe, 635/667 nm fluorescence, primary screen (AID 1094); settings: small-molecule microarray, higher = more signal;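 also: score merges spot fluorescence near 667 nm with spot signal-to-noise ratio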
# [18] = system: Noggin (protein binding on small-molecule microarray); assay: small molecules binding Noggin protein – biochemical, 635/667 nm fluorescence, primary screen (AID 1095); settings: 635 nm fluorescence, higher = more signal;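 also: score merges 667 nm feature fluorescence with signal to noise over triplicate slides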
# [19] = target: Neurogenic locus notch homolog protein 3 (Homo sapiens) (UniProt Q9UM47); assay: small molecules binding NOTCH3 protein – biochemical, 635/667 nm fluorescence, primary screen (AID 1096); settings: small-molecule microarray, 635 nm fluorescence, higher = more signal
# [20] = probe aEGFR binding to arrayed compounds – biochemical, biotinylated probe, 635/667 nm fluorescence, primary screen (AID 1097); settings: small-molecule microarray, higher = more signal;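 also: probe is a biotinylated anti-EGFR antibody binding compounds printed on slides; score combines fluorescence near 667 nm and signal to noise of each spot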
# Pro-neuregulin-1, membrane-bound isoform (Homo sapiens), sequence (Q02297 whole entry, looked up, the tested form may be a part, canonical isoform): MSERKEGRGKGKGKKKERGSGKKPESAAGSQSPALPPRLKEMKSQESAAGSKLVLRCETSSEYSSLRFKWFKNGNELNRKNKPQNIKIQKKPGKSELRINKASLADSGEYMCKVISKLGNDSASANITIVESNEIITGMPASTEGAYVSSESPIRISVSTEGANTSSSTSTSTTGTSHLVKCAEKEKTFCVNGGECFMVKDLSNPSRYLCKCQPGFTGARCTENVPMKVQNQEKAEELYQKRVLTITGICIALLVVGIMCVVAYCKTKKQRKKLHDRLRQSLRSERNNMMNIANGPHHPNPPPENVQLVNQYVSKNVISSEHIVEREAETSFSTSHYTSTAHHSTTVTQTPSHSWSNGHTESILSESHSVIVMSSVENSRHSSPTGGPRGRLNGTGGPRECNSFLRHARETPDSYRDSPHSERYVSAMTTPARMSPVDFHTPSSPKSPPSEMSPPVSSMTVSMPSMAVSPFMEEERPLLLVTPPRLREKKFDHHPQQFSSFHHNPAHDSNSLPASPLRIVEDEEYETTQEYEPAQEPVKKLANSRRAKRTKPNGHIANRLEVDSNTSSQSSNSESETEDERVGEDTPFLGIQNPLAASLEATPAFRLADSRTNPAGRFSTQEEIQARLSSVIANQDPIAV
# Torsin-1A-interacting protein 2 (Homo sapiens), sequence (Q8NFQ8 whole entry, looked up): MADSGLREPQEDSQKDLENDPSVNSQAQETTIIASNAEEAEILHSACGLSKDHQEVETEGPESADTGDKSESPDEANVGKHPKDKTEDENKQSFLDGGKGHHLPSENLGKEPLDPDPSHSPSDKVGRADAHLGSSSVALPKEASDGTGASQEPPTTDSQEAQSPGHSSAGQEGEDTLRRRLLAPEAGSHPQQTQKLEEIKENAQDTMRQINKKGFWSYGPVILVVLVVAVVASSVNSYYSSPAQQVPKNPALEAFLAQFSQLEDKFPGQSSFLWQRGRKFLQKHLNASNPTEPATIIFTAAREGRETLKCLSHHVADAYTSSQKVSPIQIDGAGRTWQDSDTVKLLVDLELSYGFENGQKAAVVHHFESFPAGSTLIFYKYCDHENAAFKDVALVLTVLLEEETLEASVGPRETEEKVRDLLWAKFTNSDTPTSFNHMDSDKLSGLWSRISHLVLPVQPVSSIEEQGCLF
# Neurogenic locus notch homolog protein 2 (Homo sapiens), sequence (Q04721 whole entry, looked up, canonical isoform): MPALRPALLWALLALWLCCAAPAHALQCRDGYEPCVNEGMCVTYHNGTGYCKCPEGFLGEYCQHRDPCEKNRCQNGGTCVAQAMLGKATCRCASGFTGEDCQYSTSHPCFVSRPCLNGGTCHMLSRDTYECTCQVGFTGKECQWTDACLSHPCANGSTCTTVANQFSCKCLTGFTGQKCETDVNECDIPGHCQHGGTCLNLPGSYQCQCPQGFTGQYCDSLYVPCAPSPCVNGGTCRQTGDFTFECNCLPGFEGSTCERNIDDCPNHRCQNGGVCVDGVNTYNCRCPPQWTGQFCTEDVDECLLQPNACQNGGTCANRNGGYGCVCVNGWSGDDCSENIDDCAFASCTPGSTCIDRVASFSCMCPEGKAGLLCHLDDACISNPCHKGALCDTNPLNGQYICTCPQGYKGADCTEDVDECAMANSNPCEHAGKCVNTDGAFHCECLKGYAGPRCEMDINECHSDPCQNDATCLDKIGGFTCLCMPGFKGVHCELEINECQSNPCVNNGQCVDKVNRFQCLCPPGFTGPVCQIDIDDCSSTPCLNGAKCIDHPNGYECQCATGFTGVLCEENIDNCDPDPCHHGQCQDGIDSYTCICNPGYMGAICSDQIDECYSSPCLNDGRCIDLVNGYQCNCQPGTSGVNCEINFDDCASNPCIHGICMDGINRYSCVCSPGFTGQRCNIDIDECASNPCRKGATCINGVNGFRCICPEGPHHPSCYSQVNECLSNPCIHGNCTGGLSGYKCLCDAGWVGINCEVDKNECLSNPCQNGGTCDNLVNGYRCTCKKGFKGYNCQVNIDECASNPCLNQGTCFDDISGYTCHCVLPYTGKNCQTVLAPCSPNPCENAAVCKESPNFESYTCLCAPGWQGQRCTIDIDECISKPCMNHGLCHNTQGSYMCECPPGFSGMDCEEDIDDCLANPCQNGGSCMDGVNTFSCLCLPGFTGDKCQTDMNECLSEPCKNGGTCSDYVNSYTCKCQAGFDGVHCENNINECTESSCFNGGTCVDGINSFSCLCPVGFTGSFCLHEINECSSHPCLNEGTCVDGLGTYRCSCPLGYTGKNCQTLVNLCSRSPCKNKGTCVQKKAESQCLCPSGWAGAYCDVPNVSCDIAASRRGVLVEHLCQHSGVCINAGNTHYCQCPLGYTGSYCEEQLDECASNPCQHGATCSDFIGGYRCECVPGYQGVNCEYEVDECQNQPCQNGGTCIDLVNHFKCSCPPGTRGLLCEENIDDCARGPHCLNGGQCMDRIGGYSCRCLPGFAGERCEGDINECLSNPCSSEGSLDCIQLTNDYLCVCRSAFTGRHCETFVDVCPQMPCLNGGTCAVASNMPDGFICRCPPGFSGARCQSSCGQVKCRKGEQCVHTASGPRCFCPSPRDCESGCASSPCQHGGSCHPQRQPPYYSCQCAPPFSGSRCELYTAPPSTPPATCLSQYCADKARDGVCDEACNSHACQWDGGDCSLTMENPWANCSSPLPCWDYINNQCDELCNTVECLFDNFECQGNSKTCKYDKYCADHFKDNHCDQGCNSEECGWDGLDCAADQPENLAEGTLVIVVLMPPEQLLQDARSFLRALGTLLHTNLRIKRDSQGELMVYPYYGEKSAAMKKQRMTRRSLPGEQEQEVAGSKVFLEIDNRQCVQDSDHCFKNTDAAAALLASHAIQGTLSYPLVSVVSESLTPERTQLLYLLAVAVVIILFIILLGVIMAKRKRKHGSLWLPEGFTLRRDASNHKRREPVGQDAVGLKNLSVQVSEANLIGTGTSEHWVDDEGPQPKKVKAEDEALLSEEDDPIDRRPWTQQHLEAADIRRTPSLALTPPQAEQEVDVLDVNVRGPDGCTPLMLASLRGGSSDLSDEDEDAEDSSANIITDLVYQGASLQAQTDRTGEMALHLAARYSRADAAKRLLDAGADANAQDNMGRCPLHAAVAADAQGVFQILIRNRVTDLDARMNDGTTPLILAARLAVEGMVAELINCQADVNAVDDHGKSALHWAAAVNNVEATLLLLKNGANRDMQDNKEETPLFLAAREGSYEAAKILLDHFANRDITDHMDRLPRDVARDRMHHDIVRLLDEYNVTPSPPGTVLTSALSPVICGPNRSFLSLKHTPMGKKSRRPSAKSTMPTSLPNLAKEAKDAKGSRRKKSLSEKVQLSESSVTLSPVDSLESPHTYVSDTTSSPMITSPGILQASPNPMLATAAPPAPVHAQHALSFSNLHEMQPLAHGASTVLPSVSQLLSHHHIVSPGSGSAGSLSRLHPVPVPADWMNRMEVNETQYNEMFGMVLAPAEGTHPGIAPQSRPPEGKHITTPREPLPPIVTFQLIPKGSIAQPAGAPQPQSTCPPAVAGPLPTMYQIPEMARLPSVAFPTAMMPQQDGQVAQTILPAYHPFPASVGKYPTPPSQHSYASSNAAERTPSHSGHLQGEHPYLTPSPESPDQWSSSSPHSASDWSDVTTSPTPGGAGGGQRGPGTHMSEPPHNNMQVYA
SMILES,composite z-score [1],composite z-score [2],composite z-score [3],composite z-score [4],composite z-score [5],composite z-score [6],composite z-score [7],z-score [8],composite z-score [9],composite z-score [10],composite z-score [11],z-score [12],z-score [13],z-score [14],composite z-score [15],z-score [16],composite z-score [17],composite z-score [18],composite z-score [19],composite z-score [20]
CC(C)(C)N1CC=CC23O[C@@H]4C=CCOC(=O)[C@@H]4[C@H]2C(=O)N(CCCO)[C@@H]3C1=O (stereo not given in full),0.698,-0.182,-0.199,-0.838,-1.54,-0.475,1.08,0.619 (inactive),-1,-0.0994,-0.768,0.149 (inactive),0.0155 (inactive),-0.288 (inactive),-0.558,1.27 (inactive),-0.147,-1.62,-1.54,-0.314
O=C1OCC=C[C@H]2OC34C=CCN(c5ccc(Cl)cc5)C(=O)[C@H]3N(CCCCCO)C(=O)[C@@H]4[C@@H]12 (stereo not given in full),0.716,1.77,-0.163,-0.815,-1.07,-0.0571,1.06,-0.633 (inactive),-0.354,-0.236,-0.449,-0.984 (inactive),-1.03 (inactive),-0.497 (inactive),2.58,1 (inactive),-0.117,-1.64,-0.68,-0.208
C[C@H]1C2=C3C(CC[C@H]4C(OCc5ccc(F)cc5C(F)(F)F)OC[C@](C)([C@@H]34)N(C(=O)OC(C)(C)C)C2)C2COC(=O)OCC21 (stereo not given in full),0.42,-0.119,-0.0325,0.226,1.43,1.71,1.03,2.53 (inactive),1.61,0.44,0.63,-0.271 (inactive),-1.22 (inactive),0.258 (inactive),3.52,-1.4 (inactive),0.453,-0.618,1.07,-0.019
C=C(CCCC)C(=O)CC[C@@H](OC(=O)c1ccccc1-c1ccccc1C(=O)O)c1cccc(OCCO)c1,-0.208,0.996,-0.129,0.166,-0.404,0.143,0.742,0.238 (inactive),-0.499,-0.249,1.53,0.299 (inactive),-0.694 (inactive),-0.541 (inactive),0.13,0.169 (inactive),-0.31,1.06,0.675,-0.287
CCOC(=O)C[C@H]1[C@H](OC(=O)Cc2ccc3c(c2)OCO3)[C@@H](NC(=O)Cc2ccc(OC)cc2)c2cc(OCCCO)ccc2N1C(=O)c1ccccc1,-0.244,0.188,-0.11,0.494,0.608,0.416,0.436,-1.38 (inactive),0.447,-0.353,1.26,-0.13 (inactive),0.0145 (inactive),0.234 (inactive),1.37,1.26 (inactive),-0.0846,0.0653,0.608,0.0032
CC(C)(C)OC(=O)CC[C@]1(C(=O)NCCN2CCOCC2)N=C(c2ccc(OCCCO)cc2)O[C@H]1c1ccccc1,0.445,-1.1,-0.0939,-0.109,-0.313,1.66,1.09,0.273 (inactive),0.285,-0.0618,1.55,0.681 (inactive),0.0586 (inactive),-0.23 (inactive),3.23,0.437 (inactive),-0.007,-0.316,-0.532,0.34
NCCCCCNC(=O)[C@@H]1C[C@@H]2C(=O)N[C@@H](CCCCN)C(=O)N2[C@@H]1c1cccc(OCCO)c1,0.0523,0.329,-0.0037,-0.202,-0.254,2.11,0.969,-0.697 (inactive),-0.413,0.0497,0.61,0.656 (inactive),0.212 (inactive),-0.0182 (inactive),0.557,0.767 (inactive),0.119,0.878,0.702,-0.0306
CC(C)OC(=O)CC(=O)CC(O)c1cccc(C#N)c1 (stereo not given),0.424,0.995,-0.0103,0.535,1.43,0.311,0.936,-0.326 (inactive),0.494,-0.452,0.864,-2.17 (inactive),-0.0003 (inactive),-1.66 (inactive),2.15,0.435 (inactive),0.237,-0.412,0.753,0.0201
CN1C(=O)C2C(C1=O)C1C=C(c3ccc(CO)cc3)C2C(c2cccs2)N1Cc1cccc(OC(F)(F)F)c1 (stereo not given),-0.16,0.669,-0.109,0.432,1.25,1.87,1.35,0.785 (inactive),0.875,0.0505,1.55,-1.68 (inactive),-2.57 (inactive),3.35 (inactive),2.65,0.907 (inactive),0.0007,1.38,1.09,-0.013
CN(C)CCCCNC(=O)[C@H]1C[C@H]2C(=O)N3CCC[C@H]3C(=O)N2[C@H]1c1ccc(O)cc1,-1.12,-1.77,-0.284,-1.1,-1.3,-1.06,-0.239,4.64 (inactive),0.0253,-0.389,0.765,-0.859 (inactive),1.1 (inactive),-0.384 (inactive),0.391,1.27 (inactive),-0.234,-0.439,0.229,-0.45
CCCCC(=C=CC[C@@H](O)c1ccc(OCCO)cc1)C[C@@H](O)COCc1ccccc1,-0.111,1.09,-0.0783,0.114,-1.11,-0.376,-0.0622,-2.2 (inactive),0.101,0.0743,0.989,-1.24 (inactive),-2.39 (inactive),-1.07 (inactive),0.146,1.69 (inactive),-0.166,1.14,-0.198,-0.18
